Source: PubChem (National Center for Advancing Translational Sciences (NCATS))
KDM4E inh – qHTS Assay for Inhibitors of Human Jumonji Domain Containing 2E (JMJD2E); JMJD2E catalytic domain, FDH-coupled NADH fluorescence (FDH is formaldehyde dehydrogenase); hit rate 1.6% among 230,000; Lysine-specific demethylase 4E (Homo sapiens), B2RXH2; Potency, µM (highest dose often 57.1 µM), for inactives: top-dose activity change, negative = inhibition, most hits filed as inhibitors; active means well fitted inhibition curve with a large enough effect, not every such curve was filed as active; inconclusive means small, poorly fitted or top-dose-only effect, or another doubt; inactive means no such curve, though single readings can be large or run the other way;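 further: potency means the concentration at half of the fitted maximal effect; 0% = wells with enzyme and -100% = buffer wells without enzyme; nearly all actives have a fitted effect of over 50% in size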
Target sequence (B2RXH2 1-337 limits assumed): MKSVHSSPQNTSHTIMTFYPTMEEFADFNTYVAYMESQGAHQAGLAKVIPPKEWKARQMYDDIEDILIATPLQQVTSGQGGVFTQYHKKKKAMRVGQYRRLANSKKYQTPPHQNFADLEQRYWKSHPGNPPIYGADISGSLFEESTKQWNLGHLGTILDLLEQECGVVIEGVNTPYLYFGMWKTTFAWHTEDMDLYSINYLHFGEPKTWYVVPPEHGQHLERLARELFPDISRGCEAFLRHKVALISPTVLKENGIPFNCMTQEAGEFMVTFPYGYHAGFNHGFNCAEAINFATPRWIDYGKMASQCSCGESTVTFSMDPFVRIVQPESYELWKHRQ
Tau fibril ThT – qHTS for Inhibitors of Tau Fibril Formation, Thioflavin T Binding. Potency, µM (highest dose often 57.4 µM), without a hit: at the top dose activity, negative = inhibition, usual class: inhibitors. hit rate 2.1% among 270,000. recombinant tau K18 P301L, heparin-induced fibrillization, ThT fluorescence. AID 1460, 2008; further: potency means the concentration at half of the fitted maximal effect; nearly all actives have a fitted effect of over 55% in size
Target sequence (P10636 561-689 P618L limits assumed): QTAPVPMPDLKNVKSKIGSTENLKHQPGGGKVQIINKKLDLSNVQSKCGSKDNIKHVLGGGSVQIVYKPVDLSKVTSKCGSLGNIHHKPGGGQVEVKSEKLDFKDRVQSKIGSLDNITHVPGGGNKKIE
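K18 P301L tau (15 uM + 0.24 uM Alexa 594-tagged), heparin 20 uM, NaOAc pH 7, 6 h 37 C; ThT 30 uM, 1 h RT, ex 450/em 510 nm.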
Tau fibril FP – qHTS for Inhibitors of Tau Fibril Formation, Fluorescence Polarization | K18 P301L tau heparin fibrillization, Alexa594 FP, 6 h | Potency, µM (series often up to 57.7 µM), for inactives: at the top dose activity, negative = inhibition, usual class: inhibitors | hit rate 0.39% among 280,000; further: potency means the concentration at half of the fitted maximal effect; nearly all actives have a fitted effect of over 55% in size
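FP of Alexa 594-tau after heparin (20 uM) induction. Substrate: human K18 P301L, 15 uM unlabeled, 0.24 uM labeled. Buffer 100 mM sodium acetate pH 7. 6 hr, 37 C.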
Tau fluor cs – Counterscreen qHTS for Inhibitors of Tau Fibril Formation, Fluorescence Polarization | tau K18 P301L Alexa594 fluorescence, heparin fibrillization | Potency, µM (top dose mostly 57.7 µM), for the others: top-dose activity change, negative = decrease | hit rate 0.93% among 280,000; further: potency means the concentration at half of the fitted maximal effect; nearly all actives have a fitted effect of over 55% in size
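Human tau K18 P301L (15 uM unlabeled, 0.24 uM Alexa 594-labeled) in 100 mM sodium acetate pH 7 with 20 uM heparin, 6 hr at 37 C. ThT 30 uM added, 1 hr ambient; Alexa 594 FP and total fluorescence read at 555/632 nm.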
FBPA coupling cs – qHTS Assay for Inhibitors of Fructose-1,6-bisphosphate Aldolase from Giardia Lamblia: Coupling assay counterscreen. coupling enzyme system counterscreen, AmpLite Red fluorescence. activity change, negative = inhibition, % at 58.2 µM, hits read low. hit rate 0.67% among 290,000; in the data active means activity change below about -30%
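Fluorescence at 525 nm excitation and 598 nm emission measured inhibition of the coupled detection system without aldolase. Compounds (at 57.5 uM final) were preincubated 10 min at room temperature with coupling enzyme reagent before a 20 min substrate/AmpLite Red step.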
Active calls of the source: *; ? = inconclusive; . = no result given; [ ] = dose if it differs, or a comment. A selection: hits, their analogues and other compounds. The true share with any hit is near 3%. Unless noted, the call rests on the fitted dose curve; in most records, active means well fitted curve in the direction sought with a large enough effect; inconclusive means small, poorly fitted or top-dose-only effect, or another doubt; inactive means no such curve, though single readings can be large; an effect the other way counts as inactive or inconclusive. Unless noted, on the % scale 0 is the no-effect control and ±100 the full control effect.

SMILES	KDM4E inh	Tau fibril ThT	Tau fibril FP	Tau fluor cs	FBPA coupling cs
O=C(O)c1ccc(NCCc2ccc(Cl)cc2)c([N+](=O)[O-])c1	1%	5.6µM*	-1%	-16%	7
Cc1ccc(NC(=O)Cn2c(=O)n(Cc3ccccc3)c(=O)c3c2c2cc(C)ccc2n3C)cc1	.	-7%	-6%	-4%	.
COc1cc(N2CCCC2)c(OC)cc1/C=C1/NC(=S)NC1=O	-5%	11µM*	-6%	?	-9
C=CC(C1=CC(=O)C(OC)=CC1=O)c1ccc(OC)cc1 (stereo unspecified)	?	16µM*	?	?	-40*
CC(C)N=c1scc(-c2ccco2)n1/N=C/c1ccc(O)c(O)c1	?	14µM*	?	14µM*[quencher]	-5
COc1ccc(NC(=O)CCCN2C(=O)/C(=C\c3ccco3)SC2=S)cc1	-29%	16µM*	?	?	-6
O=C(CNC1CCCCCC1)Nc1ccccc1N1CCCCC1	?	-7%	-7%	-4%	-3
Cc1ccc(N2CCN(C(=O)C3CCN(c4ncnc5c4nc4n5CCCCC4)CC3)CC2)c(C)c1	.	-13%	0%	2%	.
Cc1ccc(C(=O)NCCNc2ccc(Cl)cc2[N+](=O)[O-])o1	0%	16µM*	-14%	-25%	-1
O=C(NNC(=S)Nc1ccc(Cl)c(Cl)c1)c1cccc([N+](=O)[O-])c1	-9%	.	?	1.8µM*[quencher]	0
CCCCS(=O)(=O)Nc1ccc2cn[nH]c2c1	2%	9%	2%	6%	-36*
COc1ccccc1-c1nnc2n1N=C(c1c(OC)cccc1OC)CS2	.	.	.	.	0
CCN(CC)c1cc(C)c2cc(NC(=O)c3ccccc3Cl)ccc2n1	.	?	15%	?	.
C1CCc2nc3c(nc2C1)CCCC3	3%	-5%	-4%	-12%	3
CC(=O)OCOC(=O)CN(CC(=O)OCOC(C)=O)c1ccccc1OCCOc1ccccc1N(CC(=O)OCOC(C)=O)CC(=O)OCOC(C)=O	.	-16%	0%	-5%	.
COc1ccc(CCNC(=O)c2c(C)nn(-c3ccc(F)cc3)c2-n2cccc2)c(OC)c1OC	.	-17%	3%	-9%	.
COc1ccc(C2=NC(c3ccc(Cl)cc3)C(c3ccc(Cl)cc3)N2C(=O)N2CCNC(=O)C2)c(OC(C)C)c1 (stereo unspecified)	.	.	.	.	-2
COc1ccc(N=C2SCC(c3ccc(C)cc3)=NN2CCO)cc1	-16%	?	13%	?	-4
NC(=O)COC(=O)c1cc(-c2ccco2)nc2ccccc12	?	?	?	-27%	3
Cc1nnc(N/N=C/c2ccc(O)c([N+](=O)[O-])c2)[nH]c1=O	?	?	11%	-2%	0
CC(=O)c1ccc2c(c1)N(C)c1ccccc1S2	6%	10µM*	13%	?	2
COc1ccccc1-c1cc(C(=O)Nc2cc(Cl)ccc2O)no1	.	-2%	-11%	7.9µM*[quencher]	.
CC(C)CCNC(=O)CCn1c(=O)c2cccn2c2cccnc21	.	-1%	1%	-1%	.
Cc1ccc2c(c1)N(C(=O)N1CCC(C(=O)NCc3ccccc3C)CC1)CC(C)O2 (stereo unspecified)	.	-15%	3%	?	.
CCOC(=O)c1c(-c2ccccc2)csc1NC(=O)c1nc(SCC)ncc1Cl	.	-15%	-15%	-22%	.
Cc1ccc(C(=O)Nc2nnc(S(=O)(=O)N3CCN(c4ccc(F)cc4)CC3)s2)cc1	.	2.5µM*	6%	-17%	.
COc1cccc(C(c2c(O)nc(SC)n(C)c2=O)c2c(O)nc(SC)n(C)c2=O)c1	4%	13µM*	?	-17%	8
CCOC(=O)c1ccc(NC(=O)C(C)N2C(=O)c3ccccc3C2=O)cc1 (stereo unspecified)	?	-8%	1%	-11%	1
